This is a sample that favours compounds with a hit; in the whole collection about 19% have one here.
KB-3-1 cytotox – kills parental KB-3-1 adenocarcinoma cells. KB-3-1 viability, CellTiter-Glo ATP luminescence, 72 h. Potency, µM (doses to about 46.1 µM), actives largely listed as cytotoxic. 400,000 compounds, 1.4% hits; further: nearly all actives have a fitted effect of over 60% in size
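Here the drug-naive KB-3-1 line serves as comparator for MDR sub-line selectivity; cells received compound titrations, 72 h at 37 °C, then CellTiter-Glo readout.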
KB-V1 MDR tox – KB-V1 MDR subline cytotoxicity. Potency, µM (series often up to 46.1 µM), hits mostly cytotoxic. AID 1347076. 400,000 compounds, 3.4% hits. KB-V1 MDR cells viability, CellTiter-Glo, 72 h; further: nearly all actives have a fitted effect of over 60% in size
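KB-V1 MDR subline cells in DMEM (phenol-red free, 10% FBS) exposed to compounds in qHTS concentration series for 72 h at 37 degrees C. Viability read by CellTiter-Glo luminescence; concentration-effect curves fitted after normalization and correction.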
HT1080 IDH1KD tx – HT-1080 IDH1 knockdown cell toxicity (counter line); Potency, µM (top dose mostly 46.1 µM), for the others: at the top dose activity, negative = toxicity, usual class: cytotoxic; 360,000 compounds, 2% hits; HT-1080 IDH1 knockdown viability, ATP luminescence, 48 h;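 further: 0% = DMSO wells and -100% = cell-free medium wells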
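HT-1080-IDH1KD cells (IDH1 knocked down), 750/well in RPMI with 5% FBS, treated with compound 48 h at 37 degrees C. Viability by CellTiter-Glo luminescence, normalised to DMSO and no-cell wells; concentration-response curves classed.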
HT1080-NT tox – kills 2HG-producing HT-1080-NT fibrosarcoma cells | HT-1080-NT fibrosarcoma viability, CellTiter-Glo ATP luminescence, 48 h | Potency, µM (series often up to 46.1 µM), for the others: at the highest dose activity, negative = less viability, hits mostly cytotoxic | 360,000 compounds, 1.6% hits | AID 686970;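 further: NT is the 2HG producing partner of a matched IDH1 knockdown line; 0% = DMSO-treated cells and -100% = media-only wells without cells; nearly all actives have a fitted effect of over 55% in size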
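Viability of the 2HG-overproducing fibrosarcoma line after 48 hours of compound exposure at 37 degrees C was determined by luminescence with CellTiter-Glo, and concentration-effect curves were then fitted and categorized.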
DT40 TDP1 no CPT – qHTS for Inhibitors of human tyrosyl-DNA phosphodiesterase 1 (TDP1): qHTS in cells in absence of CPT; DT40 Tdp1-/- hTDP1 cells, no CPT, ATP luminescence, 48 h; Potency, µM (doses to about 46.2 µM), for the others: at the top dose activity change, negative = growth inhibition, usual class: inhibitors; 420,000 compounds, 15% hits; further: nearly all actives have a fitted effect of over 55% in size
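Camptothecin absent (DMSO only). Human TDP1-complemented DT40 knockout cells, 400 cells/well, 37 °C for minimum 48 hr; ATP measured via CellTiter-Glo, 30 min dark incubation, luminescence.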
DT40 TDP1 CPT – DT40-hTDP1 cell growth loss with CPT; chicken DT40 Tdp1-/-;hTDP1 cells + 20 nM CPT, ATP luminescence, 48 h; Potency, µM (highest dose often 46.2 µM), inactives show at the highest dose activity change, negative = growth inhibition, most hits filed as inhibitors; 420,000 compounds, 12% hits; further: nearly all actives have a fitted effect of over 55% in size
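Chicken DT40 Tdp1-/- cells stably complemented with human TDP1 were seeded at 400 cells/well in medium containing 20 nM camptothecin, exposed to pin-transferred compounds, and grown at 37 °C for at least 48 hr. Viability was read as ATP luminescence.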
Starred values were filed as active, the others as inactive; [ ] = dose if it differs, or a comment. The call rests on the fitted dose curve; in most records, active means well fitted curve in the direction sought with a large enough effect; inconclusive means small, poorly fitted or top-dose-only effect, or another doubt; inactive means no such curve, though single readings can be large; an effect the other way counts as inactive or inconclusive. Unless noted, on the % scale 0 is the no-effect control and ±100 the full control effect; potency means the concentration at half of the fitted maximal effect.

What do the screens show for `Cc1ccc(-n2ncc3c(N4CCCCC4)ncnc32)cc1`?
KB-3-1 cytotox: inactive; KB-V1 MDR tox: inactive; DT40 TDP1 no CPT: inconclusive; DT40 TDP1 CPT: inconclusive

Results for CC1CCc2c(sc(NC(=O)c3c([N+](=O)[O-])cnn3C)c2C(N)=O)C1 (stereo not drawn) ?
KB-3-1 cytotox: inactive; KB-V1 MDR tox: inactive; HT1080 IDH1KD tx: 9%; HT1080-NT tox: 10%; DT40 TDP1 no CPT: inconclusive; DT40 TDP1 CPT: -20%

What do the screens show for `O=C(Nc1cc(Sc2nc3ccccc3s2)cc([N+](=O)[O-])c1)c1ccccc1`?
KB-3-1 cytotox: inconclusive; KB-V1 MDR tox: inconclusive; HT1080 IDH1KD tx: -25%; HT1080-NT tox: -22%; DT40 TDP1 no CPT: 16µM*; DT40 TDP1 CPT: inconclusive

How did CCc1nc2ccc(C(=O)NCc3ccccc3OC)cn2c1N(CCC(C)C)CCN(C)C do in these assays?
KB-3-1 cytotox: inactive; KB-V1 MDR tox: inconclusive; HT1080 IDH1KD tx: inconclusive; HT1080-NT tox: inconclusive; DT40 TDP1 no CPT: inconclusive; DT40 TDP1 CPT: inconclusive

What do the screens show for `Cc1cccc(Cn2cc(S(=O)(=O)c3cccc(Cl)c3)c(=O)c3cc(F)c(N4CCOCC4)cc32)c1`?
DT40 TDP1 no CPT: -18%; DT40 TDP1 CPT: -1%

What do the screens show for `COCCN(C(=O)CCl)C(C(=O)NC1CCCCC1)c1ccccc1C` (stereo not drawn)?
KB-3-1 cytotox: 13µM*; KB-V1 MDR tox: 21µM*; HT1080 IDH1KD tx: 13µM*; HT1080-NT tox: inconclusive; DT40 TDP1 no CPT: 2.1µM*; DT40 TDP1 CPT: 2.9µM*

How did CCOc1ccc(CNC(=O)C2=Cc3cccc(OC)c3OC2)cc1 do in these assays?
KB-3-1 cytotox: inactive; KB-V1 MDR tox: inactive; DT40 TDP1 no CPT: inconclusive; DT40 TDP1 CPT: inconclusive

How did CCc1nn(CC(=O)NCCN(CC(C)C)CC(C)C)c(=O)c2cc3sc(C)cc3n12 do in these assays?
DT40 TDP1 no CPT: 21µM*; DT40 TDP1 CPT: 15µM*

What do the screens show for `COc1cccc2c(=O)cc(C)n(CC(=O)Nc3cccc(C)c3)c12`?
KB-3-1 cytotox: inactive; KB-V1 MDR tox: inactive; HT1080 IDH1KD tx: inconclusive; HT1080-NT tox: -9%; DT40 TDP1 no CPT: 18µM*; DT40 TDP1 CPT: inconclusive

How did Cn1c(=O)c(-c2cccs2)nc2cnc(OCc3ccccc3)nc21 do in these assays?
DT40 TDP1 no CPT: 7%; DT40 TDP1 CPT: 9%

What do the screens show for `O=C(c1ccco1)N1CCN(c2ncnc3scc(-c4ccc(Cl)cc4)c23)CC1`?
KB-3-1 cytotox: inactive; KB-V1 MDR tox: inactive; HT1080 IDH1KD tx: -28%; HT1080-NT tox: -26%; DT40 TDP1 no CPT: inconclusive; DT40 TDP1 CPT: inconclusive

Results for O=C1CC[C@@H](C(=O)NCC2Cc3cc(Cl)cc(-c4ccc5[nH]ccc5c4)c3O2)N1 (stereo partly drawn) ?
DT40 TDP1 no CPT: -25%; DT40 TDP1 CPT: -4%[9.04 µM]

What do the screens show for `CN(C)C(CNc1ncnc2sc3c(c12)CCCC3)c1ccco1` (stereo not drawn)?
KB-3-1 cytotox: inactive; KB-V1 MDR tox: inconclusive; HT1080 IDH1KD tx: -5%; HT1080-NT tox: -9%; DT40 TDP1 no CPT: 23µM*; DT40 TDP1 CPT: inconclusive

What do the screens show for `Cc1cccc(CC(=O)Nc2c(C(=O)Nc3cccc(F)c3)oc3ccccc23)c1`?
KB-3-1 cytotox: inactive; KB-V1 MDR tox: inactive; DT40 TDP1 no CPT: inconclusive; DT40 TDP1 CPT: inconclusive

Results for CC(=O)N(/N=C/c1ccc(C)cc1)c1nc(CCl)cs1 ?
KB-3-1 cytotox: inactive; KB-V1 MDR tox: inactive; HT1080 IDH1KD tx: -3%; HT1080-NT tox: -4%; DT40 TDP1 no CPT: inconclusive; DT40 TDP1 CPT: 15µM*

What do the screens show for `O=S(=O)(c1cccc(-c2nc3ccccc3s2)c1)N1CCOCC1`?
KB-3-1 cytotox: inconclusive; KB-V1 MDR tox: 16µM*; HT1080 IDH1KD tx: -7%; HT1080-NT tox: -8%; DT40 TDP1 no CPT: -18%; DT40 TDP1 CPT: inconclusive

How did Cc1c(NC(=O)/C(C#N)=C/c2ccc(-c3ccc(Cl)cc3)o2)c(=O)n(-c2ccccc2)n1C do in these assays?
KB-3-1 cytotox: inactive; KB-V1 MDR tox: inconclusive; HT1080 IDH1KD tx: -17%; HT1080-NT tox: -1%; DT40 TDP1 no CPT: 15µM*; DT40 TDP1 CPT: 10µM*

Results for CCOC(=O)c1ccc(N2C(=O)c3n[nH]c(C)c3C2c2ccc(O)cc2)cc1 (stereo not drawn) ?
KB-3-1 cytotox: inactive; KB-V1 MDR tox: inactive; HT1080 IDH1KD tx: -12%; HT1080-NT tox: -12%; DT40 TDP1 no CPT: inconclusive; DT40 TDP1 CPT: -20%

What do the screens show for `CN(C)S(=O)(=O)c1ccc(Cl)c(-c2nnc3n2CCCCC3)c1`?
KB-3-1 cytotox: inactive; KB-V1 MDR tox: inactive; HT1080 IDH1KD tx: 2%; HT1080-NT tox: 9%; DT40 TDP1 no CPT: -1%; DT40 TDP1 CPT: -4%

How did O=C1c2[nH]nc(-c3ccccc3O)c2C(c2ccccc2)N1Cc1ccco1 (stereo not drawn) do in these assays?
KB-3-1 cytotox: inactive; KB-V1 MDR tox: inactive; HT1080 IDH1KD tx: inconclusive; HT1080-NT tox: inconclusive; DT40 TDP1 no CPT: 21µM*; DT40 TDP1 CPT: 23µM*

What do the screens show for `CC1Oc2ccccc2N(CC(=O)Nc2ccc3c(c2)OCCO3)C1=O` (stereo not drawn)?
KB-3-1 cytotox: inactive; KB-V1 MDR tox: 16µM*; HT1080 IDH1KD tx: -24%; HT1080-NT tox: 11%; DT40 TDP1 no CPT: inconclusive; DT40 TDP1 CPT: -14%

What do the screens show for `COc1ccc(NC(=O)c2cc(=O)c3ccc(C)c(C)c3o2)cc1Cl`?
KB-3-1 cytotox: inactive; KB-V1 MDR tox: inactive; DT40 TDP1 no CPT: inconclusive; DT40 TDP1 CPT: -29%

Results for Cc1ccc(NC(=O)C(C)OC(=O)c2ccc(NS(=O)(=O)c3ccc(F)c(F)c3)cc2)cc1 (stereo not drawn) ?
KB-3-1 cytotox: inactive; KB-V1 MDR tox: inactive; HT1080 IDH1KD tx: -21%; HT1080-NT tox: -22%; DT40 TDP1 no CPT: inconclusive; DT40 TDP1 CPT: inconclusive

Source: PubChem (National Center for Advancing Translational Sciences (NCATS))
